# Records with an inconclusive call do not appear. Active and inactive are the calls of the source. Calls follow the shape of the dose curve; as a rule, active = well fitted cell-killing curve with a large enough effect; inconclusive = small, poorly fitted or top-dose-only effect; inactive = no such curve, though single readings can be large or run the other way.
# Assay: qHTS of pediatric cancer cell lines to identify multiple opportunities for drug repurposing: Primary screen for OHS-50 cells (AID 1347103); also: nearly all actives have a fitted effect of over 40% in size
# Conditions: OHS-50 osteosarcoma viability, CellTiter-Glo luminescence, 48 h; series mostly up to 57.3 µM
# How it was run: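 Cells (500-1,000/well) rested 5 h, then received compounds for 48 h; metabolically active cells were measured by CellTiter-Glo luminescence. Final concentrations spanned up to 46 µM (MIPE, 11-point) or 0.59 nM-46 µM (NPC, 8-point) in primary screens, 11-point in follow-ups.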
# Potency is read from the fitted curve at half-maximal effect.
row,SMILES,Potency
1,O=C(O)c1ccc(O)c2ncc(N3CCOCC3)cc12,24.3 µM (active)
2,CCCCN(CCCC)CC(O)c1cc(Cl)cc2c1-c1ccc(Cl)cc1C2=Cc1ccc(Cl)cc1 (stereo not drawn),inactive
3,CON(C)C(=O)N1N=C(c2cc(F)ccc2F)S[C@]1(CCCN)c1ccccc1,0.001 µM (active)
4,O=C1NC(=O)C(=Cc2ccc(-c3ccc(F)cc3O)o2)S1,1.72 µM (active)
5,CO[C@H]1/C=C\O[C@@]2(C)Oc3c(C)c(O)c4c(O)c(c(C=NN5CCN(C6CCCC6)CC5)c(O)c4c3C2=O)NC(=O)C(C)=CC=C[C@H](C)[C@H](O)[C@@H](C)[C@@H](O)[C@@H](C)[C@H](OC(C)=O)[C@H]1C,0.193 µM (active)
6,CNC(=O)c1ccc2c(C(=Nc3cccc(CN(C)C)c3)c3ccccc3)c(O)[nH]c2c1,13.7 µM (active)
7,COc1cc([C@H]2Oc3cc([C@H]4Oc5cc(O)cc(O)c5C(=O)[C@H]4O)ccc3O[C@H]2CO)ccc1O,inactive
8,CN1N=C(N)c2cn([C@@H]3O[C@H](COP(=O)(O)O)[C@@H](O)[C@@H]3O)c3ncnc1c23,0.193 µM (active)
9,CCNC(=O)Nc1ccc(Oc2ncnc(N)c2C=NOC)cc1Cl,inactive
10,O=C(O)Cc1cccc(OCCCN(Cc2cccc(C(F)(F)F)c2Cl)CC(c2ccccc2)c2ccccc2)c1,27.3 µM (active)
11,O=c1[nH]c(=O)n([C@H]2C[C@@H](O)[C@@H](CO)O2)cc1I,inactive
12,CCC(=O)OCC(=O)[C@@]1(OC(=O)CC)[C@@H](C)C[C@@H]2[C@H]3CCC4=CC(=O)C=C[C@]4(C)[C@@]3(F)[C@@H](O)C[C@@]21C,10.9 µM (active)
13,CC(C)C[C@H](NC(=O)c1cc2ccccc2s1)C(=O)N1CCN(C(=O)[C@H](CO)NS(=O)(=O)c2ccc(Cl)cc2Cl)CC1,21.7 µM (active)
14,N#CC(=C1Nc2ccccc2S1)c1ccnc(OCc2ccc(CN3CCOCC3)cc2)n1,0.344 µM (active)
15,CNC1CCC(N(Cc2cccc(-c3ccncc3)c2)C(=O)c2sc3ccccc3c2Cl)CC1 (stereo not drawn),19.3 µM (active)
16,CN1CCN(c2ncc(-c3cc(Cl)cc(Cl)c3Cl)c(N)n2)CC1,3.85 µM (active)
17,C[C@H](CCC(=O)O)[C@H]1CC[C@H]2[C@H]3[C@@H](CC[C@]12C)[C@@]1(C)CC[C@@H](O)C[C@H]1C[C@@H]3O,inactive
18,Nc1[nH]nc2nnc(-c3c(-c4ccccc4)nn4ccccc34)cc12,1.93 µM (active)
19,O=C(CC12CC3CC(CC(C3)C1)C2)Nc1cccc2nc(NCCNCCO)ccc12,27.3 µM (active)
20,CCCCC(C)(C)[C@H](O)C=C[C@H]1[C@H](O)CC(=O)[C@H]1CC=CCCCC(=O)O,inactive
21,CCc1cc(-c2n[nH]c(C)c2-c2ccc3c(c2)OCCO3)c(O)cc1O,9.68 µM (active)
22,CN[C@@H]1CN(c2ccc3c(=O)c(C(=O)O)cn(-c4nccs4)c3n2)C[C@@H]1OC,16.8 µM (active)
23,CC[C@@H]([C@H](C)O)n1ncn(-c2ccc(N3CCN(c4ccc(OCC5CO[C@@](Cn6cncn6)(c6ccc(F)cc6F)C5)cc4)CC3)cc2)c1=O (stereo partly drawn),21.7 µM (active)

# — PubChem BioAssay (NCATS)
